In all, about 2,500 compounds went through this assay and about 1,100 (44%) were called active. The set was probably picked from earlier hits. This is one part of the list. Values without a mark were called inactive.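 How the source made its calls: active means inhibition above 50% at 4 µM in the single-point screen; inactive means inhibition of 50% or less.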
assay: TNF-a-driven NF-kB reporter inhibitors, primary screen, selectivity assay for NOD1/NOD2 signaling inhibitor project, cell-based, HEK293T NF-kB-Luc, luminescence (AID 1852); conditions: TNF-a induced, 14 h, at 4 µM, active compounds read high

Row | SMILES | inhibition
1 | CCn1nc(/C=C/c2ccccc2)nc2c(=O)n(C)c(=O)nc1-2 | 104% (active)
2 | CN1C(=O)NC(=O)/C(=C\C=C\c2ccccc2[N+](=O)[O-])C1=O | 72.4% (active)
3 | O=C1C(=O)c2ccccc2-c2ccccc21 | 104% (active)
4 | CCn1ccnc1CN1CCCC(C(=O)c2cc(Cl)ccc2OC)C1 (stereo not drawn) | 0.8%
5 | Nc1nonc1C(=O)N/N=C/c1ccc([N+](=O)[O-])o1 | 31.1%
6 | CCn1nc(-c2ccccc2)nc2c(=O)n(C)c(=O)nc1-2 | 99.1% (active)
7 | O=C(c1ccc(Cl)cc1)C1CCCN(Cc2ccc3ncccc3c2)C1 (stereo not drawn) | 29.7%
8 | Cc1cccc(-n2c(/C=C/c3ccc([N+](=O)[O-])o3)nc3ccccc3c2=O)c1 | 91.9% (active)
9 | CC(C)[C@H]1C(=O)O[C@H](C(C)C)C(=O)N(C)[C@@H](C(C)C)C(=O)O[C@H](C(C)C)C(=O)N(C)[C@@H](C(C)C)C(=O)O[C@H](C(C)C)C(=O)N1C | 90.7% (active)
10 | COc1ccc(Oc2cc(NC(=O)c3nn(C)cc3[N+](=O)[O-])cc([N+](=O)[O-])c2)cc1 | 61.5% (active)
11 | CC(C)CC(NC(=O)CCCNC(=O)CCC(=O)OC1O[C@H]2OC3(C)CC[C@H]4[C@H](C)CCC(C1C)C24OO3)C(=O)O (stereo partly drawn) | 55.3% (active)
12 | CC(=O)c1c(C)n(C2CCCCC2)c2ccc(O)cc12 | 90% (active)
13 | COc1ccc(-n2c(O)c(/C=C3\C=Nc4ccc(Br)cc43)c(=O)[nH]c2=O)cc1 | 23.8%
14 | CN1/C(=C\C=C\C2=[N+](C)c3ccc4ccccc4c3C2(C)C)C(C)(C)c2ccccc21 | 87.9% (active)
15 | C=C1C(=O)O[C@@H]2C[C@@H](C)[C@@H]3C4OC4C(=O)[C@@]3(C)[C@@H](O)[C@H]12 (stereo partly drawn) | 96.7% (active)
16 | CCC(C)NC(=O)CCC(=O)OC1O[C@H]2OC3(C)CC[C@H]4[C@H](C)CCC(C1C)C24OO3 (stereo partly drawn) | 52.3% (active)
17 | O=C1NC(=O)N(Cc2ccc(F)cc2)C(=O)/C1=C\C=C\c1ccco1 | 89.3% (active)
18 | O=C1NC(=O)N(Cc2ccco2)C(=O)/C1=C/C=C/c1ccco1 | -10.1%
19 | CCN1/C(=C\C=C\C2=[N+](CC)c3ccccc3C2(C)C)C(C)(C)c2ccccc21 | 101% (active)
20 | O=C(c1ccc(C(F)(F)F)cc1)C1CCCN(Cc2ccncc2)C1 (stereo not drawn) | 30.7%
21 | O=C1NC(=O)N(CCc2ccc(F)cc2)C(=O)/C1=C\C=C\c1ccccc1 | 56% (active)
22 | O=c1[nH]c(=O)n(-c2ccccc2F)c(O)c1/C=C1\C=Nc2ccccc21 | 14.8%
23 | C=CCn1c(O)c(C(C)=NCc2cc(OC)cc(OC)c2)c(=O)[nH]c1=O | 16%
24 | Cc1nc2c(=O)n(C)c(=O)nc-2n(C)n1 | 99.4% (active)
25 | Cc1cc(C)cc(N2C(=O)NC(=O)/C(=C/c3cccn3-c3ccc(Cl)cc3)C2=O)c1 | -24%
26 | CCCCCCCn1c(=O)c(C(=O)Nc2cnccn2)c(O)c2ccccc21 | 34.9%

Row | SMILES | inhibition
27 | C[C@H]1CCC[C@@H](O)CCC/C=C/c2cc(O)cc(O)c2C(=O)O1 | 73.6% (active)
28 | CC1=CC(=Cc2sc3ccccc3[n+]2C)C=C(C)O1 | 43.4%
29 | Cc1ccc(N2C(=O)NC(=O)/C(=C\C=C\c3ccco3)C2=O)cc1 | 9.7%
30 | Cc1ccccc1-n1c(O)c(/C=C2/C(c3ccccc3)=Nc3ccccc32)c(=O)[nH]c1=O | 16.1%
31 | COC1CC(OC2CCC3(C)C(CCC4C3CCC3(C)C(C5=CC(=O)OC5)C(OC(C)=O)CC43O)C2)OC(C)C1OC1OC(COC2OC(CO)C(O)C(O)C2O)C(O)C(O)C1O (stereo not drawn) | 94.7% (active)
32 | O=c1c2ccccc2nc(/C=C/c2ccc3c(c2)OCO3)n1-c1ccccc1 | -34.6%
33 | COc1ccc(-c2cc(-c3ccccc3)[n+](C)c(-c3ccccc3)c2)cc1 | 46.4%
34 | COc1ccc(-n2c(/C=C/c3ccc(O)cc3)nc3ccccc3c2=O)cc1 | 3.4%
35 | C[C@]12CCC3C(CCC4=CC(O)CC[C@@]43/C=N/O)C1(O)CCC2C1=CC(=O)OC1 (stereo partly drawn) | 97.3% (active)
36 | Cc1cccc(OCCn2cccc2/C=C2/C(=O)NC(=O)N(Cc3ccco3)C2=O)c1 | 9.6%
37 | O=C1NC(=S)N(c2ccccc2F)C(=O)/C1=C\c1cccs1 | -11.1%
38 | CN(C)c1ccc(-[n+]2c(-c3ccccc3)cc(-c3ccccc3)cc2-c2ccccc2)cc1 | 94.6% (active)
39 | CCCCn1c(=O)c(C(=O)Nc2cnccn2)c(O)c2ccccc21 | 3.4%
40 | C[C@@H]1O[C@@H](O[C@H]2C[C@@H](O)[C@]3(CO)[C@H]4[C@H](O)C[C@]5(C)[C@@H](C6=CC(=O)OC6)CC[C@]5(O)[C@@H]4CC[C@]3(O)C2)[C@H](O)[C@H](O)[C@H]1O | 106% (active)
41 | COc1ccc(-[n+]2c(-c3ccccc3)cc(-c3ccc(C)cc3)cc2-c2ccccc2)cc1 | 75.4% (active)
42 | C=CCN1C(=O)NC(=O)/C(=C/C=C/c2ccccc2)C1=O | 49.4%
43 | Cc1ccc(Sc2ccc(C=C3C(=O)N(C)C(=O)N(C)C3=O)o2)cc1 | -5.5%
44 | C=C1C(=O)O[C@@H]2C[C@@H](C)[C@@H]3C=CC(=O)[C@@]3(C)[C@@H](O)[C@H]12 | 104% (active)
45 | Cc1ccc(/C=C2\C(=O)NC(=S)N(c3ccccc3F)C2=O)s1 | 106% (active)
46 | O=c1c2ccccc2nc(/C=C/c2ccc([N+](=O)[O-])o2)n1-c1ccc(O)cc1 | 89.7% (active)
47 | CC(=O)c1cn(Cc2ccccc2F)c2ccccc12 | 31.5%
48 | CN1C(=O)/C(=C/c2cccn2-c2ccc3ccccc3c2)C(=O)NC1=S | 5.6%
49 | NC(=O)c1cn(C2OC(CO)C(O)C2O)c2ncnc(N)c12 (stereo not drawn) | 99.9% (active)
50 | C=C1C(=O)O[C@@H]2C[C@@H](C)[C@@H]3C=CC(=O)[C@@]3(C)[C@@H](OC(=O)CC(=O)O[C@H]3[C@@H]4C(=C)C(=O)O[C@@H]4C[C@@H](C)[C@@H]4C=CC(=O)[C@]43C)[C@H]12 | 103% (active)
51 | O=C1NC(=O)N(c2ccccc2)C(=O)/C1=C\C=C\c1ccccc1 | 45.9%
52 | COc1cc(OC)c(OC)cc1/C=C1/C(=O)NC(=O)N(Cc2ccccc2)C1=O | 29.5%

Row | SMILES | inhibition
53 | CN1CCN(c2ncnc3ccc(Br)cc23)CC1 | 33%
54 | COc1cccc(N2C(=O)/C(=C/c3ccc(C)o3)C(=O)NC2=S)c1 | 40.9%
55 | CCOc1ccc(-c2c(C)n(-c3ccc(OCC)cc3)c3[n+]2CCCCC3)cc1 | 87% (active)
56 | C=C(C=O)CC1CC(O)[C@]2(C)OC3CC4OC5C[C@]6(C)O[C@]7(C)CCC8OC9C[C@]%10(C)OC%11C(C)=CC(=O)OC%11CC%10OC9C[C@@H](C)C8OC7CC6O[C@]5(C)CC5OC5C4OC3CC2O1 (stereo partly drawn) | 80.4% (active)
57 | CC[C@@]1(O)C(=O)OCc2c1cc1n(c2=O)Cc2cc3ccccc3nc2-1 | 98.4% (active)
58 | CC(=O)OC[C@]12CCC(C)=C[C@H]1O[C@@H]1[C@H](O)[C@@H](OC(C)=O)[C@@]2(C)[C@]12CO2 | 102% (active)
59 | O=c1c2ccccc2nc(/C=C/c2ccccc2O)n1-c1ccccc1O | 64.8% (active)
60 | CCCCCn1c(=O)c(C(=O)Nc2cnccn2)c(O)c2ccccc21 | 53.4% (active)
61 | CCOc1ccc(-c2cc(C)[n+](CCN(CC)CC)c(-c3ccc(OCC)cc3)c2)cc1 | 51.9% (active)
62 | Cc1cccc(-n2c(O)c(/C=C3/C(c4ccccc4)=Nc4ccccc43)c(=O)[nH]c2=O)c1 | 32.8%
63 | COC(=O)[C@]12OC[C@]34C([C@@H](O)[C@@H]1O)[C@]1(C)CC(=O)C(O)=C(C)[C@@H]1C[C@H]3OC(=O)[C@H](O)[C@@H]24 (stereo partly drawn) | 76.8% (active)
64 | O=C(c1cc(-c2ccc(Cl)cc2)n(-c2ccc(Cl)cc2Cl)n1)N1CCOCC1 | -36%
65 | C=C1C(=O)O[C@H]2C[C@@H](C)[C@@H]3C=CC(=O)[C@@]3(C)C[C@H]12 | 108% (active)
66 | CCCCCn1c(=O)c(C(=O)Nc2ccccc2S(N)(=O)=O)c(O)c2ccccc21 | -7%
67 | O=C1NC(=O)N(c2ccccc2)C(=O)/C1=C/C=C/c1ccco1 | 32%
68 | O=C1NC(=O)N(Cc2ccccc2)C(=O)/C1=C/C=C/c1ccco1 | 36.6%
69 | CC(C)CCn1c(=O)c(C(=O)Nc2ccccc2S(N)(=O)=O)c(O)c2ccccc21 | -7.2%
70 | CCCCN=C[C@]12CCC(O)CC1(O)CCC1[C@@H]2CC[C@]2(C)[C@H](C3C=CC(=O)O3)CCC12O (stereo partly drawn) | 92.1% (active)
71 | O=C(c1ccc(Cl)cc1)C1CCCN(Cc2cccc3ncccc23)C1 (stereo not drawn) | 29.9%
72 | O=Cc1cn(Cc2cccc([N+](=O)[O-])c2)c2ccccc12 | 86.7% (active)
73 | O=c1nc(/C=C/c2ccc(Cl)cc2Cl)cc(C(F)(F)F)[nH]1 | -105%
74 | CN1C2CCC1/C(=C/c1ccccn1)C(=O)/C2=C\c1ccccn1 | 102% (active)
75 | CCCCCCn1c(=O)c(C(=O)Nc2cnccn2)c(O)c2ccccc21 | 52.2% (active)
76 | CC(C)N1C(=O)/C(=C/C=C/c2ccco2)C(=O)N(Cc2ccco2)C1=O | 22.9%
77 | CCC(C)C(NC(=O)CCCNC(=O)CCC(=O)OC1O[C@H]2OC3(C)CC[C@H]4[C@H](C)CCC(C1C)C24OO3)C(=O)O (stereo partly drawn) | 87.7% (active)
78 | CC(C)(C)c1ccc(CSc2cnn(C(C)(C)C)c(=O)c2Cl)cc1 | 48.3%

Source: PubChem BioAssay AID1852 (Sanford-Burnham Center for Chemical Genomics, 2009)
